The term AC50 denotes the concentration at which the activity in the assay is half-maximal.

Some of the results follow. Activity calls are given as the source filed them.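 How the source made its calls: active means fitted AC50 no greater than ten times the top concentration tested (cut at about 17 µM in these data); inconclusive means flat fit with 30 to 70% signal change, or an unreliable fit; inactive means AC50 beyond ten times the top concentration tested.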

The experiment is described as follows: DNA intercalators displacing acridine orange, dose response, counter-screen for LANA–histone interaction inhibitor project, biochemical, fluorescence polarization, cell-free (AID 463198). The conditions noted are these: acridine orange-DNA binding.
For `CN1C(=O)c2cccc3c(N)ccc(c23)C1=O`, the half-maximal activity concentration (AC50) was 7.65 µM (active).

In the case of `Cc1nn(C)cc1N1C(=O)c2cccc3c(N)ccc(c23)C1=O`, the concentration at half-maximal activity (AC50) was 4.91 µM (active).

`COc1ccc(C2C=C(c3ccc(Br)cc3)Nc3nc(NS(C)(=O)=O)nn32)cc1` (centres undefined): the AC50 is > 35 µM (inactive).

Consider `O=S(=O)(Nc1cc(Cl)ccc1N1CCOCC1)c1ccccc1Cl`, for which the AC50 is > 35 µM (inactive).
